Screening results (PubChem)
HIF-2a block – HIF-2a reporter inhibitors, primary screen, luminescence, 786-0 RCC cells; AID 624352, 2012; 0.72% of 360,000 active; inhibition, % at 18.8 µM; 786-0 RCC cells HIF-2a reporter, luciferase luminescence, overnight;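 active = inhibition of the luminescence signal of 40% or more relative to plate controls, in a single-dose primary screen at 18.75 µM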
Peg3 prom inh – Peg3 promoter-driven luciferase inhibitors, primary screen, cell-based, HeLa, luciferase luminescence; AID 588405, 2011; 1.7% of 360,000 active; HeLa PEG-Prom luciferase reporter, overnight; inhibition, % at 20 µM;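 active = inhibition of at least 50% at 20 µM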
CF NFkB inh – inhibitors of PAF-induced NF-kB signaling, primary screen, cell-based, GFP fluorescence, uHTS; KKLEB NF-kB-GFP reporter, GFP fluorescence overnight; inhibition, % at 5 µM; 0.86% of 360,000 active; AID 588850, 2011;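 active = at least 50% inhibition at 5 µM, scaled per plate between neutral and stimulator controls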;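 also: PAF is a Pseudomonas aeruginosa culture filtrate used as stimulus; plate controls were PAF-stimulated DMSO wells for no effect and unstimulated DMSO wells for full effect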
MITF TRPM1 inh – inhibitors of MITF-dependent TRPM1 promoter reporter, primary screen, cell-based, SK-MEL-5, single point, luciferase. SK-MEL-5 TRPM1 promoter luciferase, 24 h. inhibition, % at 12.5 µM. 0.83% of 330,000 active. AID 488899, 2010;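 active = mean inhibition across replicates of 60% or more, whatever share of single replicates reaches that level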
Shn3 3UTR inh – reduction of Shn3 3'UTR firefly luciferase signal, primary screen, Schnurri-3 inhibitor project, cell-based, Clone20 osteoblasts, set 2 | Clone20 osteoblast Shn3 3'UTR firefly luciferase, 24 h | inhibition, % at 12.5 µM | 0.52% of 360,000 active | AID 588674, 2011;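 active = mean inhibition of at least 75% with every replicate also reaching 75%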;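 also: 0% = median of neutral control wells and 100% = pilot-screen positive control compound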
KKLEB tox – cytotoxicity in KKLEB CF airway cells, primary screen, cytotoxicity control for CF NF-kB inhibitor project, cell-based, uHTS, fluorescence assay plates | KKLEB CF airway cells viability, ATPlite luminescence, overnight; hits give low values; cells stimulated with P. aeruginosa culture filtrate | 0.36% of 360,000 active | activity change (cytotoxicity), % at 5 µM | AID 602141, 2011;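 active = corrected activity change at or below -50% at 5 µM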
Active calls of the source: *; ? = inconclusive; / = no result given. Rows were chosen to be rich in hits. Some 2.8% of all compounds tested hit in one or more screens of this group.

SMILES	HIF-2a block	Peg3 prom inh	CF NFkB inh	MITF TRPM1 inh	Shn3 3UTR inh	KKLEB tox
C/C=C(\C)C(=O)NCCN1C2=NC[C@H](Cc3ccccc3)N2C[C@@H]1Cc1ccc(OC)cc1	10	-16	-12	-3	-3	-1
C[C@]12CC[C@@H]3c4ccc(O)cc4[C@@H](O)C[C@H]3[C@@H]1CC[C@@H]2O	/	/	/	/	1	/
Cc1c(Cl)ccc2c(C(=O)NCCN3CCCCC3)cc(-c3ccccn3)nc12	-6	68*	3	13	-11	-4
O=C(O)[C@@H](O)[C@H](O)C(=O)O	2	-1	4	0	10	-61*
CC(C)(C)OC(=O)NCc1ccc(NC(=O)c2nc[nH]c2C(=O)NCCCCNC(=O)c2[nH]cnc2C(=O)Nc2ccc(CNC(=O)OC(C)(C)C)cc2)cc1	1	93*	77*	32	23	-34
c1cc2c(cc1C1CCCCC1)c1c3n2CCCNC3CCC1 (stereo not given)	31	104*	20	99*	-2	-16
COc1cc(OC)c2c(-c3ccccc3)cc(=O)oc2c1C(CCN1CCCCC1)c1ccc(N(C)C)cc1 (stereo not given)	12	65*	37	33	-11	-6
O=C(CNc1ccc(F)cc1)N/N=C/c1c(O)ccc2ccccc12	-9	51*	15	34	92*	2
Cc1ccc(NC(=O)c2ccc(Cl)c(S(=O)(=O)N3CCCCC3)c2)nc1	-35	-1	0	-4	17	0
O=[N+]([O-])/C=C/c1c(OCc2ccccc2)ccc2ccccc12	95*	101*	61*	98*	/	-54*
CCOC(=O)C1(Cc2cccc(OC)c2)CCN(C/C=C/c2ccccc2)CC1	12	-7	7	-7	67	-8
COC(=O)c1nc(NC(=S)NC(=O)c2cccs2)sc1C	-149	-207	20	-24	-13	-18
Cc1ccccc1C(c1ncccc1C)N(C)C(=O)C1CCN(CCOc2ccc(Cl)cc2Cl)CC1 (stereo not given)	7	100*	13	/	4	-11
Cc1ccc(CS(=O)Cc2ccc(C(=O)N3CCN(C4CCCCC4)CC3)o2)cc1 (stereo not given)	5	4	-27	1	5	14
COc1cc(/C=C/C(=O)OCC(=O)N2c3ccccc3NC(=O)C2(C)C)cc(OC)c1OC	-13	65*	15	-8	3	-19
CCCCn1c(N)c(N(CCC(C)C)C(=O)COC(=O)c2ccc([N+](=O)[O-])s2)c(=O)[nH]c1=O	-19	31	20	80*	-5	1
CC1(C(=O)NCc2cccc(Cl)c2)Cc2c(-c3ccc4c(c3)OCO4)ccnc2O1 (stereo not given)	12	23	6	/	5	-3
Cn1c(=O)c2c(nc(NCc3ccc4c(c3)OCO4)n2Cc2ccc(F)cc2)n(C)c1=O	18	56*	3	15	79	-6
COc1ccc(NC(=O)c2cccc3c2C(=O)c2ccc(-c4ccc(F)cc4OCc4ccccc4)cc2S3(=O)=O)cc1	-31	47	46	3	22	-57*
CC1CN(N=Cc2ccc([N+](=O)[O-])o2)C(=N)O1 (stereo not given)	-6	-3	-82	54	-15	-4
Cc1ccccc1S(=O)(=O)Cc1ccc(C(=O)N2CC(C)CC(C)C2)o1 (stereo not given)	-9	5	4	-6	8	4
Nc1cc(N)c(OCC(F)(F)F)cc1OCC(F)(F)F	11	-2	3	65*	5	-4
O=C(Cc1c(F)cccc1Cl)N1CCN(S(=O)(=O)c2cccc(F)c2)CC1	17	1	21	0	11	0
CC(=O)c1ccc(-c2cnc3c(NC=O)cc(-c4ccc(N5CCN(C)CC5)cc4)cn23)cc1	-73	-101	-8	/	-37	-18
O=C(NC(=S)Nc1nc2ccc(F)cc2s1)c1ccco1	-212	-166	-20	-11	-40	-71*
SMILES	HIF-2a block	Peg3 prom inh	CF NFkB inh	MITF TRPM1 inh	Shn3 3UTR inh	KKLEB tox
O=C(NCC[C@@H]1CC[C@@H](NS(=O)(=O)Cc2ccccc2)[C@@H](CO)O1)C1CC1	2	/	/	/	/	/
N/C(=N\OC(=O)c1ccc(Cl)cc1Cl)c1ccc(Cl)cc1	-53	-201	-16	4	-14	-10
O=C(Nc1ccccn1)c1cc(-c2cccnc2)nc2ccc(Br)cc12	1	56*	-15	?	13	7
CC1CCCN(CCCOc2ccccc2-c2ccccc2)C1 (stereo not given)	12	25	-8	-21	5	2
O=C(N/N=C/c1ccccn1)c1cccc([N+](=O)[O-])c1	1	9	-2	8	-5	-1
N#CC1=C(N)N2C(=C(C#N)C1c1cccc(Br)c1)Nc1ccccc12 (stereo not given)	3	40	42	51	88*	-50*
CCOC(=O)C1=C(c2ccccc2)Nc2ncnn2C1c1ccc(C(=O)O)cc1 (stereo not given)	8	13	-14	2	7	3
Cc1ccc(C(=O)NCCN2C3=NC[C@@H](Cc4ccccc4)N3C[C@H]2Cc2ccc(O)cc2)cc1Br	6	79*	-2	-13	12	5
COc1cccc(C(NC(C)=O)c2nc(-c3cccc(F)c3)cs2)c1 (stereo not given)	-38	-11	-26	/	-10	6
O=C(O)COc1ccccc1/C=N/NC(=O)CSc1nc2ccccc2n1Cc1ccc(Cl)cc1	18	6	-26	8	5	7
Cc1nc(C)c(C(=O)NCc2ccc(Cl)cc2)o1	1	10	-18	1	-21	-14
O=C(NCc1cc([N+](=O)[O-])ccc1O)c1cccc(NS(=O)(=O)c2ccccc2)c1	12	14	-17	3	-9	-4
CCCCCCCN(c1ccccc1)[C@@H]1C[C@H]2CCCC(=O)N3CC[C@@H](C1)[C@@H]23	-14	87*	48	13	?	-24
CC(C)C(=O)NNC(=O)c1c(O)c2ccccc2[nH]c1=O	-1	11	-10	13	5	6
Cc1nc(CN(C)c2ncnc3ccc(-c4ccc5c(c4)OCO5)cc23)cs1	55*	32	-19	/	52	-13
COC(=O)C[C@H]1CC[C@H](NC(=O)c2cccc(F)c2)[C@@H](CO)O1	-14	/	/	/	/	/
Cc1sc2ncnc(Sc3ccccc3C(=O)O)c2c1C	7	-1	15	-4	-16	-4
O=[N+]([O-])c1ccc(/C=N/N=C/c2ccc([N+](=O)[O-])o2)o1	23	105*	83*	87*	98*	-47
CCN(CC)S(=O)(=O)c1ccc2c(c1)C(=NO)c1cc(S(=O)(=O)N(CC)CC)ccc1-2	38	51*	43	28	64	-44
COc1ccc(Cc2[nH]n3c(=O)cc(C)nc3c2-c2ccccc2)cc1	22	16	8	22	45	-4
